HT1080 IDH1KD tx – toxicity to HT-1080 IDH1 knockdown cells (counter line) | HT-1080 IDH1 knockdown viability, ATP luminescence, 48 h | Potency, µM (doses to about 46.1 µM), for the others: top-dose activity, negative = toxicity, usual class: cytotoxic | 2% of 360,000 active;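 note: 0% = DMSO wells and -100% = cell-free medium wells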
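IDH1KD HT-1080 cells, 750/well, RPMI + 5% FBS; compound pinned after 2 h settling; 48 h, 37 °C; CellTiter-Glo luminescence; % activity normalised to DMSO and no-cell wells; curves fitted, classed by r2 and efficacy.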
HT1080NT lethal – kills 2HG-producing HT-1080-NT fibrosarcoma cells | HT-1080-NT fibrosarcoma viability, CellTiter-Glo ATP luminescence, 48 h | Potency, µM (titrated, usually from 46.1 µM), without a hit: at the highest dose activity, negative = less viability, usual class: cytotoxic | 1.6% of 360,000 active | AID 686970;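 note: NT is the 2HG producing partner of a matched IDH1 knockdown line; 0% = DMSO-treated cells and -100% = media-only wells without cells; nearly all actives have a fitted effect of over 55% in size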
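Luminescent CellTiter-Glo readout after 48 hours of compound exposure at 37 degrees C defined viability of HT-1080-NT cells. Activity was normalized to DMSO wells and cell-free media wells; concentration-response curves were fitted and assigned curve classes.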
KB-3-1 cytotox – kills parental KB-3-1 adenocarcinoma cells | KB-3-1 viability, CellTiter-Glo ATP luminescence, 72 h | Potency, µM (highest dose often 46.1 µM), actives largely listed as cytotoxic | 1.4% of 400,000 active; note: nearly all actives have a fitted effect of over 60% in size
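Here the drug-naive KB-3-1 line serves as comparator for MDR sub-line selectivity; cells received compound titrations, 72 h at 37 °C, then CellTiter-Glo readout.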
DT40 TDP1 CPT – DT40-hTDP1 cell growth loss with CPT; chicken DT40 Tdp1-/-;hTDP1 cells + 20 nM CPT, ATP luminescence, 48 h; Potency, µM (titrated, usually from 46.2 µM), without a hit: at the top dose activity change, negative = growth inhibition, hits mostly inhibitors; 12% of 420,000 active; AID 686979; note: nearly all actives have a fitted effect of over 55% in size
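Cell growth measured by CellTiter-Glo luminescence after a minimum 48 h, 37 C compound exposure with 20 nM CPT in Tdp1-knockout DT40 cells stably expressing hTDP1, seeded 400/well; qHTS titration format.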
KB-V1 MDR tox – kills drug-selected multidrug resistant KB-V1 cells; KB-V1 MDR cells viability, CellTiter-Glo, 72 h; Potency, µM (doses to about 46.1 µM), most hits filed as cytotoxic; 3.4% of 400,000 active; AID 1347076; note: nearly all actives have a fitted effect of over 60% in size
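KB-V1 MDR subline cells in DMEM (phenol-red free, 10% FBS) exposed to compounds in qHTS concentration series for 72 h at 37 degrees C. Viability read by CellTiter-Glo luminescence; concentration-effect curves fitted after normalization and correction.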
DT40 TDP1 no CPT – qHTS for Inhibitors of human tyrosyl-DNA phosphodiesterase 1 (TDP1): qHTS in cells in absence of CPT. DT40 Tdp1-/- hTDP1 cells, no CPT, ATP luminescence, 48 h. Potency, µM (titrated, usually from 46.2 µM), inactives show at the highest dose activity change, negative = growth inhibition, most hits filed as inhibitors. 15% of 420,000 active. AID 686978, 2013; note: nearly all actives have a fitted effect of over 55% in size
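Camptothecin absent (DMSO only). Human TDP1-complemented DT40 knockout cells, 400 cells/well, 37 °C for minimum 48 hr; ATP measured via CellTiter-Glo, 30 min dark incubation, luminescence.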
* = called active by the depositor; i = inactive; ? = inconclusive; · = not tested or not shown; [ ] = dose if it differs, or a comment. Most compounds without a hit are left out; they make up all but 19% or so of the library. Calls come from the whole dose curve; as a rule, active = well fitted curve in the direction sought with a large enough effect; inconclusive = small, poorly fitted or top-dose-only effect, or another doubt; inactive = no such curve, though single readings can be large; an effect the other way counts as inactive or inconclusive. Unless noted, % is set by controls: 0 for no effect and ±100 for the full control effect; potency is the fitted concentration of half-maximal effect.

SMILES	HT1080 IDH1KD tx	HT1080NT lethal	KB-3-1 cytotox	DT40 TDP1 CPT	KB-V1 MDR tox	DT40 TDP1 no CPT
COc1ccc(/C=C\c2onc(C)c2S(=O)(=O)N2CCC(C(=O)Nc3cccc(OC)c3)CC2)cc1	·	·	·	14.6µM*	·	16.4µM*
O=C(NC(=S)Nc1ccc(S(=O)(=O)N2CCCCCC2)cc1)c1cccs1	-23.9%	?	i	?	i	20.6µM*
Cc1cn([C@H]2C[C@H](O)[C@@H](CCC(=O)NCc3ccco3)O2)c(=O)[nH]c1=O	-2.2%	-3.5%	i	-3.7%	i	-19.0%
OC(CNCCc1ccc(Cl)cc1)COc1cc(Cl)ccc1Cl (centres undefined)	-1.0%	-2.5%	?	16.4µM*	i	?
CCOc1ccc(C(=O)Nc2ccc3nc(SCc4ccccc4)sc3c2)cc1	·	·	i	11.6µM*	i	8.2µM*
Cc1nc2ccc(CN(C)c3ccc(C(=O)N[C@@H](CCC(=O)O)C(=O)O)s3)cc2c(=O)[nH]1	·	·	·	0.0084µM*	·	0.0042µM*
COc1ccc(Cn2c(CO)cnc2SCC(=O)NCc2ccco2)cc1	·	·	i	3.4%	i	6.6%
COc1cc(CNc2ncnc3c2ncn3[C@H]2CN(Cc3cccc(C(F)(F)F)c3)C[C@@H](COC(C)=O)O2)cc(OC)c1OC	-27.9%	-16.0%	i	?	i	?
Nc1nc(N)c2cc(Sc3ccc(Cl)cc3)ccc2n1	5.8µM*	2.59µM*	?	3.66µM*	?	1.03µM*
S=C1SCN(Cc2cccnc2)CN1Cc1ccccc1	20.6µM*	?	i	2.91µM*	i	4.61µM*
COC(=O)C[C@H]1CC[C@H](NC(=O)Nc2ccccc2F)[C@@H](CO)O1	15.4%	14.8%	i	23.1µM*	i	23.1µM*
COc1ccc(N2CC3=C(C2=O)C(c2ccc(O)c(OC)c2)NC(=O)N3C)cc1 (centres undefined)	·	·	i	·	i	·
COc1ccc(Nc2ncnc3c2c(-c2ccccc2)cn3-c2ccc(C)c(Cl)c2)cc1OC	·	·	·	-2.1%	·	-12.0%
Cc1ccc(C2CC(C(F)F)n3ncc(C(=O)Nc4c(C)nn(Cc5c(F)cccc5Cl)c4C)c3N2)cc1 (centres undefined)	-19.3%	-22.6%	i	?	i	18.4µM*
COc1ccc(NC(=O)C2(C)Cc3c(-c4ccc5c(c4)OCO5)ccnc3O2)cc1 (centres undefined)	?	?	16.4µM*	4.11µM*	?	2.91µM*
Clc1cccc2sc(N3CCN(c4ccccc4)CC3)nc12	-0.9%	-3.1%	i	23.1µM*	i	20.6µM*
CC(=O)C1=C(c2ccc(Br)cc2)N(C(C)=O)n2c(nnc2C2CCCCC2)S1	·	·	·	5.2%	·	?
COc1ccc(OCc2cc(C(=O)NCC3CCOCC3)no2)c(Cl)c1	19.1%	-0.1%	i	?	i	-6.1%
COc1ccc(-n2cc(-c3ccccc3)c3c(NN4CCOCC4)ncnc32)cc1	-22.8%	-25.0%	i	?	?	16.4µM*
CSc1ccc(/C=C/C(=O)OCC(=O)NC2CCS(=O)(=O)C2)cc1 (centres undefined)	5.8%	-0.5%	i	-26.9%	i	?
CCc1ccc2nc(SCC(=O)Nc3ccccc3N3CCOCC3)c(C#N)cc2c1	4.4%	14.4%	5.17µM*	4.61µM*	5.8µM*	4.11µM*
CC(=O)c1cccc(NC(=O)C2Cc3c(-c4ccccc4)ccnc3O2)c1 (centres undefined)	-29.5%	-14.2%	i	20.6µM*	i	13µM*
O=[N+]([O-])c1cc(F)c2cccnc2c1O	?	-26.1%	?	9.2µM*	i	7.31µM*
COc1cccc(Nc2ncc3nc(CCc4ccccc4)c(=O)n(C4CC4)c3n2)c1	·	·	·	-9.0%	·	-14.2%
CCOc1ccc(CNC(=O)CSc2c3c(nc4ccc(Cl)cc24)CCCC3)cc1	·	·	·	-28.4%	·	-25.4%
SMILES	HT1080 IDH1KD tx	HT1080NT lethal	KB-3-1 cytotox	DT40 TDP1 CPT	KB-V1 MDR tox	DT40 TDP1 no CPT
CC(C)Cc1nc2cc(NS(=O)(=O)N(C)C)cc(C(=O)N3CCN(c4ccccc4)CC3)c2n1C	·	·	·	29.7%[9.04 µM]	·	-11.7%
Cc1ccc(Cn2c(=O)c3ccccc3n3c(SCC(=O)N4CCCCC4C)nnc23)cc1 (centres undefined)	-5.6%	-3.0%	i	18.4µM*	8.2µM*	16.4µM*
COc1ccc(CN2C(=O)CN(S(C)(=O)=O)CC2(C)C(=O)Nc2c(C)cccc2C)cc1OC (centres undefined)	17.5%	-3.4%	i	3.7%	i	4.0%
O=C(CCCCn1c(=O)[nH]c2ccccc2c1=O)NCCC1=CCCCC1	0.9%	2.4%	i	-4.5%	16.4µM*	-29.5%
Cc1ccc(S(=O)(=O)NCc2csc(C)n2)cc1	-1.6%	14.7%	i	5.8%	i	-9.0%
O=S(=O)(c1cc(F)ccc1F)N1CCC2(CC1)OCCO2	7.9%	11.4%	i	-1.5%	i	13.2%
CCOc1ccc(/C=N/NC(=O)c2cc3c(OC)cc(OC)c(OC)c3[nH]2)cc1	?	?	i	?	i	?
Cn1c(C(=O)NC2CC2)cc2c(=O)n(C)c3ccccc3c21	-1.5%	-3.3%	i	?	i	?
O=C(NCC1CCCO1)c1cc(S(=O)(=O)N2CCCCC2)ccc1Cl (centres undefined)	1.2%	16.5%	i	24.1%	i	5.3%
CCOC(=O)CN1C(=O)C(Sc2n[nH]c(-c3cccc(C)c3)n2)CCc2ccccc21 (centres undefined)	?	?	i	?	20.6µM*	?
CCOc1cc(NC(=O)Nc2ccc(F)cc2)c(OCC)cc1NC(=O)CC	10.6%	14.8%	i	-2.1%	i	5.3%
CCOC(=O)CCn1nc(C)c2c(C)n(-c3ccccc3)nc2c1=O	·	·	·	3.5%	·	-6.7%
C=CCc1c(C)nc2nc(SCC(=O)Nc3cccc(Cl)c3)nn2c1C	·	·	·	20.6µM*	·	-92.0%
Cc1ccccc1-n1c(SCC(=O)Nc2ccccc2)nc2nc3c(cc2c1=O)CCCC3	-4.0%	-7.1%	?	?	?	16.4µM*
CCOC(=O)C1Nc2c(cc(C(F)(F)F)cc2[N+](=O)[O-])C2c3ccccc3CC12 (centres undefined)	-5.5%	15.1%	i	18.4µM*	i	?
CC(C)(C)OC(=O)N1CCN(C(=O)c2ncn(Cc3ccccc3)c2C(=O)N2CCN(C(=O)OC(C)(C)C)CC2)CC1	-15.2%	0.0%	i	12.6%	i	13.5%
COCCn1c(SCC(=O)c2ccc(OC)cc2)nc2cc(C(=O)NC3CCCC3)ccc2c1=O	·	·	i	2.6%	i	-14.3%

Screens (PubChem)
